Data taken from PubChem BioAssay.

System: Fibrinogen (Alexa647-labelled)
Test: fibrinogen binders on compound microarrays, profiling panel, artefact control for SMM control-protein annotation, biochemical, small-molecule microarray, 635/667 nm fluorescence (AID 1131);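 also: z-score merges 667 nm fluorescence with per-spot signal-to-noise over triplicate slides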
Details: fibrinogen-A647 binding fluorescence, higher = more signal

| Structure (SMILES) | composite z-score |
| --- | --- |
| CCOC(=O)C1=CC[C@@H](c2ccccc2)N(S(=O)(=O)c2ccc(C)cc2)[C@@H]1C#N | 0.317 |
| C=CCN1C(=O)[C@]2(O[C@H](CCO)[C@@H]([Si](C)(C)c3ccc(OC)cc3)[C@@H]2C)c2cc(N3C(=O)c4ccccc4Oc4ccccc43)ccc21 | 0.694 |
| C=CCOC(=O)[C@H]1[C@@H]2C(=O)O[C@@H](c3ccccc3)[C@@H](c3ccccc3)N2[C@@H](c2ccc(OCCOC(=O)[C@H]3C[C@H]4C(=O)NCC(=O)N4[C@H]3c3ccc(O)cc3)cc2)[C@]12C(=O)Nc1ccccc12 | 0.961 |
| C=CCOC(=O)[C@H]1[C@@H]2C(=O)O[C@@H](c3ccccc3)[C@@H](c3ccccc3)N2[C@@H](c2ccc(OCCOC(=O)[C@@H]3C[C@@H]4C(=O)N[C@@H](Cc5ccccc5)C(=O)N4[C@@H]3c3ccc(O)cc3)cc2)[C@]12C(=O)Nc1ccc(I)cc12 | -0.0558 |
| CC(C)[Si](C#Cc1ccccc1)(O[C@H](c1ccccc1)c1cn(Cc2ccccc2)nn1)C(C)C | 0.588 |
| O=C(NCCN1CCOCC1)[C@@H]1c2ccccc2C(=O)N(CC23CC4CC(CC(C4)C2)C3)[C@H]1c1ccc(CO)cc1 | 0.962 |
| O=C1O[C@@H](c2ccccc2)[C@@H](c2ccccc2)N2[C@@H](c3ccccc3OCCO)[C@]3(C(=O)Nc4ccc(C#CC5(O)CCCCCC5)cc43)[C@@H](C(=O)N3CCCCCCC3)[C@H]12 | 0.89 |
| CCOC(=O)C[C@H]1[C@H](OC(=O)c2ccc(-c3ccccc3)cc2)[C@@H](NC(=O)C2CCCCC2)c2cc(OCCCO)ccc2N1C(=O)Cc1ccc(OC)cc1 | 0.267 |
